PubChem BioAssay (Tox21)
Several values for one entry are separate records, joined by “and”; a condition that tells them apart may be missing. Equal values may be shown once. Inconclusive results are not listed. More than one record can exist for a structure, and the calls need not agree. Activity calls are given as the source filed them. Calls come from the whole dose curve; as a rule, active = well fitted cell-killing curve with a large enough effect in the repeat runs; inconclusive = weak or mixed curves, or effect the other way; inactive = flat fitted curve, though single readings scatter.

Test: qHTS RealTime-Glo MT Cell Viability Assay in HepG2 cells - 40 hour (AID 1224870); note: nearly all actives have a fitted effect of over 50% in size
Conditions: RealTime-Glo luminescence; series mostly up to 76.8 µM; activity change, negative = cytotoxic: at the top concentration
From the text: National Center for Advancing Translational Sciences [NCATS]
NIH Chemical Genomics Center [NCGC]
U.S. Environmental Protection Agency [EPA]
National Institutes of Environmental Health Sciences [NIEHS]
National Toxicology Program [NTP]
U.S. Food and Drug Administration [FDA]
Measure of cell viability is critical in the cell-base assay. Analysis of cell viability is necessary for the characterization of cell responses to cytotoxic drugs and environmental stress. A RealTime-Glo MT Cell Viability Assay to monitor cell viability in real time of continues cell culture during 40 hours of compound treatment was used to screen Tox21 10K library compounds in HepG2 cells. The RealTime-Glo MT Cell Viability Assay is a nonlytic, homogeneous, bioluminescent method to measure cell viability in real time using a simple, plate-based method. The assay involves adding NanoLuc luciferase and a cell-permeant prosubstrate to cells in culture. Viable cells reduce the proprietary prosubstrate to generate a substrate for NanoLuc luciferase. This substrate diffuses from cells into the surrounding culture medium, where it is rapidly used by the NanoLuc Enzyme to produce a luminescent signal. The signal correlates with the number of viable cells, making the assay well suited for cytotoxicity studies.
Tox21 Assay Protocol Summary:
The mixture of HepG2 cell suspension and reagents were dispensed at 600cells/6 ul/well in 1536-well tissue culture treated black solid bottom plates using a Multidrop dispenser. After the assay plates were incubated at a 37 C/5% CO2 incubator for 5 hours, 23 nL of compounds dissolved in DMSO, positive and negative controls was transferred to the assay plate by a pintool work station. The plates were incubated at 37 C for 40 hours. The luminescence intensity were measured at 0h, 8h, 16h, 24h, 32h and 40h time points using ViewLux plate reader during compound treatment.
% is set by controls: 0 for no effect and ±100 for the full control effect; potency is the fitted concentration of half-maximal effect.

Structure (SMILES) | activity change, negative = cytotoxic | Potency
O=C(O)c1ccccc1C(=O)Nc1cccc2ccccc12 | 2.16% (inactive) | 
NS(=O)(=O)C(F)(F)C(F)(F)C(F)(F)C(F)(F)C(F)(F)C(F)(F)C(F)(F)C(F)(F)F | -6.53% (inactive) | 
CCCN(CCC)c1c([N+](=O)[O-])cc(S(C)(=O)=O)cc1[N+](=O)[O-] | -10.5% (inactive) | 
CC(c1ccc(O)cc1)(c1ccc(O)cc1)c1ccc(O)cc1 | -13.9% (inactive) | 
Cc1c(F)c(F)c(COC(=O)C2C(/C=C(\Cl)C(F)(F)F)C2(C)C)c(F)c1F (stereo not given) | -12.7% (inactive) | 
O=C=Nc1ccc(Cl)cc1 | -4.32% (inactive) | 
COC1=CC(=O)O[C@@H](CCc2ccccc2)C1 | -0.274% (inactive) | 
N#Cc1cc(I)c(O)c(I)c1 | -14.7% (inactive) | 
Clc1ccc(C2(Cn3cncn3)CC(Br)CO2)c(Cl)c1 (stereo not given) | -16.9% (inactive) | 
CC(Cl)C(C)Cl (stereo not given) | -0.337% (inactive) | 
CCOC(=O)C(Cl)C(C)=O (stereo not given) | 1.03% (inactive) | 
COC(=O)c1cncn1C(C)c1ccccc1 (stereo not given) | 1.73% [at 35.3 µM] (inactive) | 
COP(=S)(Oc1cc(Cl)c(Br)cc1Cl)c1ccccc1 (stereo not given) | -5.02% (inactive) | 
CC(Cl)Cl | -6.5% (inactive) | 
NNC(=O)c1cccnc1 | 0.46% (inactive) | 
Nc1nc(N)nc(N)n1 | -2.08% (inactive) | 
CO/C=C(/C(=O)OC)c1ccccc1COc1cccc(C(F)(F)F)n1 | -7.3% (inactive) | 
CC1(C)CCC(Cc2ccc(Cl)cc2)C1(O)Cn1cncn1 (stereo not given) | -11.7% (inactive) | 
N#CCc1ccccc1 | -0.713% (inactive) | 
O=Cc1ccc2c(c1)OCO2 | 1.35% (inactive) | 

Structure (SMILES) | activity change, negative = cytotoxic | Potency
CCOP(=S)(OCC)Oc1cc(Cl)c(Br)cc1Cl | 1.88% (inactive) | 
CCC(COC(=O)c1cc(OC)c(OC)c(OC)c1)(c1ccccc1)N(C)C (stereo not given) | -0.545% [at 35.3 µM] (inactive) | 
C=CC(C)=O | -3.83% (inactive) | 
O=C(CCl)c1ccc(Cl)cc1Cl |  | inactive and 16.9 µM (active)
C#CCOC(C(=O)OCCN(C)C)(c1ccccc1)c1ccccc1 | 1.89% [at 35.3 µM] (inactive) | 
Nc1nc(=S)[nH][nH]1 | -4.06% (inactive) | 
C=CCCl | 0.247% (inactive) | 
c1ccc(CN2CCNCC2)cc1 | 1.24% [at 200 µM] (inactive) | 
O=C(O)C(F)(F)C(F)(F)C(F)(F)C(F)(F)C(F)(F)C(F)(F)C(F)(F)C(F)(F)C(F)(F)F | 2.22% (inactive) | 
Cc1ccc2ccccc2c1 | 0.379% (inactive) | 
CCOP(=S)(OCC)SCSCC | -0.0793% (inactive) | 
CN1C(=O)C(O)N=C(c2ccccc2)c2cc(Cl)ccc21 (stereo not given) | -3.1% (inactive) | 
O=C(Nc1ccccc1)Nc1ccnc(Cl)c1 | -21.2% (inactive) | 
CCCCCCC#N | -3.8% (inactive) | 
Nc1ccc([N+](=O)[O-])cc1[N+](=O)[O-] | 0.885% (inactive) | 
O=C(CBr)Nc1ccc(Cl)cc1C(=O)c1ccccc1F | 1.62% [at 35.3 µM] (inactive) | 
BrCCCCBr | 2.25% (inactive) | 
OC(c1ccc(Cl)cc1)(c1ccc(Cl)cc1)c1cccnc1 | -17.5% (inactive) | 
NC(=O)C(Cl)(Cl)Cl | -6.55% (inactive) | 
COC(=O)C(Br)CBr (stereo not given) | 1.01% (inactive) | 
